Compounds without any hit were thinned out: in the full panel of roughly 83,000, 20% have a hit.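 Results are percent growth after 48 hours of single-concentration exposure. 100 means growth as in untreated cells, lower positive values show inhibition; negative values down to -100 show cell death.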 Activity calls are given as the source filed them. How the source made its calls: active means growth percent below 10; inactive means the rest.
Assays:
Assay in all cases: NCI-60 one-dose screen, 48 h (100 = growth as untreated, 0 = no growth, -100 = all killed)
Settings in all cases: 10 µM unless noted
DU-145 prostate = test system: DU-145 prostate
K-562 leukemia = test system: K-562 leukemia
MALME-3M melanoma = test system: MALME-3M melanoma
MDA-MB-231 breast = test system: MDA-MB-231 breast
RXF 393 renal = test system: RXF 393 renal
SF-268 CNS = test system: SF-268 CNS
SF-295 CNS = test system: SF-295 CNS
SF-539 CNS = test system: SF-539 CNS
UACC-257 melanoma = test system: UACC-257 melanoma
M14 melanoma = test system: M14 melanoma
HCT-15 colon = test system: HCT-15 colon
HT29 colon = test system: HT29 colon
SNB-75 CNS = test system: SNB-75 CNS
SNB-19 CNS = test system: SNB-19 CNS
U251 CNS = test system: U251 CNS
PC-3 prostate = test system: PC-3 prostate
SK-MEL-5 melanoma = test system: SK-MEL-5 melanoma
UACC-62 melanoma = test system: UACC-62 melanoma
LOX IMVI melanoma = test system: LOX IMVI melanoma
SK-MEL-28 melanoma = test system: SK-MEL-28 melanoma

Measured: growth

COc1cc(C(=O)/C=C/c2c(-c3cccs3)nc3sc(C)cn23)cc(OC)c1OC
active: DU-145 prostate -18.1% | K-562 leukemia 7.44% | MALME-3M melanoma -10.6% | RXF 393 renal -35.3% | SF-295 CNS 3.07% | SF-539 CNS -2.02% | UACC-257 melanoma 0.649% | M14 melanoma 1.71% | HT29 colon 3.69% | SNB-75 CNS -15.6% | U251 CNS 5.96% | PC-3 prostate 8.02% | SK-MEL-5 melanoma -56.5% | UACC-62 melanoma -38.7% | LOX IMVI melanoma 9.35%
inactive: MDA-MB-231 breast 43.3% | SF-268 CNS 20% | HCT-15 colon 10.4% | SNB-19 CNS 15.5% | SK-MEL-28 melanoma 21.7%

CCOC(=O)c1c(NC(=S)Nc2ccc([N+](=O)[O-])cc2)sc2c1CCCCC2
inactive: DU-145 prostate 89.8% | K-562 leukemia 81.1% | MALME-3M melanoma 72.7% | MDA-MB-231 breast 79.7% | RXF 393 renal 85.6% | SF-268 CNS 89% | SF-295 CNS 87.2% | SF-539 CNS 92% | UACC-257 melanoma 70.4% | M14 melanoma 93.7% | HCT-15 colon 66.6% | HT29 colon 105% | SNB-75 CNS 86.6% | SNB-19 CNS 82.2% | U251 CNS 76.6% | PC-3 prostate 43.6% | SK-MEL-5 melanoma 42.6% | UACC-62 melanoma 47.8% | LOX IMVI melanoma 84.4% | SK-MEL-28 melanoma 85.5%

COc1ccc(S(=O)(=O)NC2c3ccccc3CC2O)cc1OC (stereo not given)
inactive: DU-145 prostate 111% | K-562 leukemia 102% | MALME-3M melanoma 110% | MDA-MB-231 breast 112% | RXF 393 renal 117% | SF-268 CNS 93.6% | SF-295 CNS 98.3% | SF-539 CNS 101% | UACC-257 melanoma 111% | M14 melanoma 99.1% | HCT-15 colon 102% | HT29 colon 107% | SNB-75 CNS 80.1% | SNB-19 CNS 98.6% | U251 CNS 102% | PC-3 prostate 97.8% | SK-MEL-5 melanoma 103% | UACC-62 melanoma 96.2% | LOX IMVI melanoma 102% | SK-MEL-28 melanoma 114%

CN(C)C(=S)NN=C(c1ccccn1)c1ccccn1
inactive: MDA-MB-231 breast 40.3% | SF-268 CNS 24.6% | SF-295 CNS 21.5% | UACC-257 melanoma 35.9% | M14 melanoma 17.2% | HCT-15 colon 37.3% | HT29 colon 27.9% | SNB-19 CNS 32.7% | U251 CNS 18.1% | PC-3 prostate 37.7% | SK-MEL-28 melanoma 30.7%
active: DU-145 prostate -18.9% | K-562 leukemia 7.91% | MALME-3M melanoma -6.46% | RXF 393 renal 6.64% | SF-539 CNS -48.2% | SNB-75 CNS -22.2% | SK-MEL-5 melanoma -19.8% | UACC-62 melanoma 9.88% | LOX IMVI melanoma 8.85%

CCN(CC)c1ccc(/C=N/NC(=O)c2ccccc2Nc2ccnc(C(F)(F)F)c2)c(O)c1
inactive: DU-145 prostate 20.7% | K-562 leukemia 62.9% | MALME-3M melanoma 45.3% | MDA-MB-231 breast 56.8% | RXF 393 renal 51.4% | SF-268 CNS 14.5% | SF-295 CNS 24.1% | UACC-257 melanoma 19.2% | HCT-15 colon 32.6% | HT29 colon 37.7% | SNB-75 CNS 43.8% | SNB-19 CNS 20.1% | U251 CNS 14.8% | PC-3 prostate 36% | UACC-62 melanoma 19.4% | SK-MEL-28 melanoma 47.9%
active: SF-539 CNS -11.1% | M14 melanoma -17.4% | SK-MEL-5 melanoma 3.96% | LOX IMVI melanoma 5.58%

CCOC(=O)C1=C(c2ccccc2)N=C2SC=C(c3cccc([N+](=O)[O-])c3)N2C1c1ccc(O)cc1 (stereo not given)
inactive: DU-145 prostate 102% | K-562 leukemia 112% | MALME-3M melanoma 96.7% | MDA-MB-231 breast 93.2% | RXF 393 renal 89.1% | SF-268 CNS 94.3% | SF-295 CNS 101% | SF-539 CNS 98.8% | UACC-257 melanoma 96.1% | M14 melanoma 101% | HCT-15 colon 97.7% | HT29 colon 105% | SNB-75 CNS 91.4% | SNB-19 CNS 97% | U251 CNS 96.6% | PC-3 prostate 94.8% | SK-MEL-5 melanoma 97.7% | UACC-62 melanoma 92.7% | LOX IMVI melanoma 95.4% | SK-MEL-28 melanoma 104%

COc1ccccc1NC(=O)n1c(=O)cc(C)c2ccc(O)cc21
inactive: DU-145 prostate 113% | K-562 leukemia 117% | MALME-3M melanoma 106% | MDA-MB-231 breast 106% | RXF 393 renal 94.8% | SF-268 CNS 106% | SF-295 CNS 101% | SF-539 CNS 106% | UACC-257 melanoma 111% | M14 melanoma 113% | HCT-15 colon 104% | HT29 colon 106% | SNB-75 CNS 101% | SNB-19 CNS 106% | U251 CNS 106% | PC-3 prostate 99.9% | SK-MEL-5 melanoma 98.3% | UACC-62 melanoma 100% | LOX IMVI melanoma 105% | SK-MEL-28 melanoma 113%

From PubChem BioAssay (NCI)
